Screens from PubChem.
This excerpt belongs to a sample that is enriched for hits.
Tgondii IFNg – T. gondii growth inhibition under IFN-gamma | Toxoplasma gondii growth in IFN-gamma-treated host cells; active compounds read low | activity change, negative = inhibition, % (concentration not given with the values) | actives 3.8% (n = 69,000); in the data active = activity change below about -70%, passing the limit was not always enough;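 note: host cells are HeLa cells infected with Toxoplasma gondii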
A number is an active result; n = inactive; ! = not active in a repeat.

SMILES	Tgondii IFNg
COCC1CN(C(=O)Cc2ccsc2)Cc2nccn2C1 (stereo not given)	n
CCOC(=O)c1sc2sc(-c3ccn[nH]3)c(C)c2c1C	-109.6
O=C(NC1CCC1)[C@H]1C[C@H]2CN(Cc3ccc(Cl)cc3)C[C@H]1O2	-93
CCN(CC)c1ncnc2c1cnn2CC(=O)NCc1ccc(C(F)(F)F)cc1	n
CC(=O)N1CCC(n2cccn2)c2cc(NC(=O)c3ccco3)ccc21 (stereo not given)	n
Nc1ccc(-n2nncc2-c2ccccc2)cc1	n
C[C@@H]1CN([C@@H](C)CO)C(=O)c2cc(Br)cnc2O[C@@H]1CN(C)Cc1ccc(Oc2ccccc2)cc1	n
COc1ccc(-c2nc3c(s2)CN(S(=O)(=O)c2ccc(OC)c(OC)c2)CC3)cc1	n
Cc1ccccc1NC(=O)c1nnn(Cc2nc(-c3ccccc3)oc2C)c1C	n
COc1ccc(-c2nc(Nc3ccc(C)cc3)c3ccccc3n2)cc1	n
Cc1ccsc1-c1nccn1CCc1n[nH]c(=O)[nH]1	n
O=C(c1ccc(-n2c(=S)[nH]c3ccccc3c2=O)cc1)N1CCC(O)(c2cccc(C(F)(F)F)c2)CC1	n
Cc1ccc(CCNC(=O)c2cc3cc(S(=O)(=O)N(C)C)ccc3n2Cc2ccncc2)cc1	n
Cc1cc(CN2CC[C@H]3C[C@@H](C(=O)Nc4cnccn4)O[C@H]3C2)oc1C	n
CCOCC12CCCOC1CCN(Cc1ccc(C)s1)C2 (stereo not given)	-88
CC(C)(C)c1ccc(-c2noc(CCOc3ccc(F)cc3)n2)cc1	n
O=C(CCC1N=C2c3ccccc3N=C(SCc3ccccc3F)N2C1=O)NCc1ccco1 (stereo not given)	n
Cc1ccc2c(c1)c(Cn1cc(-c3sccc3C)nn1)nn2C	-86
COc1ccccc1-c1nc(CN(c2ccccc2OC)S(=O)(=O)c2ccccc2C)c(C)o1	n
CCc1noc(CC)c1C(=O)Nc1nc(-c2ccc(OC)c(OC)c2)cs1	-82
CCc1nc(N2[C@H](CO)[C@H](c3ccccc3-c3ccccc3C)[C@@H]2C#N)sc1C	n
Cn1ncc(-c2nc(-c3ccc(Cl)cc3)cs2)c1N	-83.2
Cc1noc(C)c1-n1sc(=O)n(-c2ccc(F)cc2)c1=O	n
Cc1ccc2c(c1)NC1(CCN(C(=O)Nc3cccc(C(F)(F)F)c3)CC1)c1cccn1-2	n
O=C(CN1CCCC1Cn1cccn1)Nc1nc(-c2ccc(F)cc2)cs1 (stereo not given)	-77
SMILES	Tgondii IFNg
CN(C)CC(=O)N1Cc2nc(C(=O)NCc3ccccc3)oc2C1	n
CC(=O)N1CCC2(CC1)NCCn1c(-c3ccnn3C)cnc12	n
CCN(CC)c1ncnc2c1cnn2CC(=O)Nc1ccc(OC)cc1	n
Cc1nc2ccccn2c1-c1csc(NC(=O)c2ccc(Br)cc2)n1	-78
COC(=O)CSc1ncnc2c(C)csc12	n
COc1cc(Nc2ncc(F)c(Nc3ccc4c(n3)N(COP(=O)(O)O)C(=O)C(C)(C)O4)n2)cc(OC)c1OC	-74
COc1cc(NC(=O)Nc2ccc(-c3nc(-c4ccccc4)co3)cc2)cc(OC)c1OC	-88
O=C(O)c1cc(-c2ccccc2)c(C(F)(F)F)s1	n
COc1ccc(C(=O)c2sc3nc(-c4cccs4)cc(-c4ccccc4)c3c2N)cc1	n
O=C(c1ccn[nH]1)N1CCC2(CC(=O)N(c3ccccc3)C2)C1 (stereo not given)	n
O=C(NO)c1cnc(N2CCN(S(=O)(=O)c3ccc4ccccc4c3)CC2)nc1	n
COc1ccccc1NC(=O)N1C[C@H](O)COC[C@H]2O[C@H](CC(=O)N3CCC(Cc4ccccc4)CC3)CC[C@@H]21	n
COCCO[C@H]1CCN[C@H]1Cc1cnn(C)c1	n
COc1cc(O)c(C(=O)c2ccccc2)cc1O	n
O=C(N[C@@H]1C=C[C@H](CC(=O)N2CCN(c3ccccc3)CC2)O[C@H]1CO)c1ccccc1	n
Nc1ccccc1NC(=O)c1ccc(CNc2nccc(-c3cccnc3)n2)cc1	-79!
COC(=O)c1cc2n(n1)CCCN(C(=O)c1cc3c([nH]c1=O)CCCC3)C2	n
COC(=O)c1c(NCCN2CCC(C)CC2)c2cccc(Cl)c2[nH]c1=O	n
CCN1C[C@@H](COC)[C@]2(CCN(C(=O)COc3ccccc3C)C2)C1	n
COc1ccc(C2c3[nH]c4ccccc4c3CCN2C(=O)c2ccc(N(C)C)cc2)cc1 (stereo not given)	n
Cc1onc(-c2c(Cl)cccc2Cl)c1-c1nc2cccc(F)c2c(=O)o1	n
c1ccc(CN2CCC3(CC(n4cnnc4)CO3)C2)cc1 (stereo not given)	n
Cc1ccc(C(=O)N(CCCN)[C@@H](c2nc3cc(Cl)ccc3c(=O)n2Cc2ccccc2)C(C)C)cc1	n
CCCC(=O)N1CCCN(c2nc(N)c3cc(OC)c(OC)cc3n2)CC1	n
CCN(C(=O)c1ccc2nc(C)[nH]c2c1)C1CCS(=O)(=O)C1 (stereo not given)	n
SMILES	Tgondii IFNg
O=C(Nc1ccc(Cl)cc1)c1csnn1	n
COCCCN=C1NC(=O)C(CC(=O)Nc2ccc(Cl)cc2)S1 (stereo not given)	n
CCOC(=O)c1nc(N2CCN(C3CCCCC3)CC2)c2ccccc2n1	n
Cc1c(-c2nnnn2-c2ccc(F)cc2)cnc2cc3c(cc12)OCO3	n
COc1cc(N2CCc3ccc(=O)n(CCN(C)C)c3CC2)ncn1	n
O=C(NCc1ccccn1)C1CCN(Cc2cc3n(n2)CCCNC3)CC1	n
CCC(C(=O)N1CCCN(C)CC1)n1cc(C(C)=O)c2ccccc21 (stereo not given)	n
COc1ccc(S(=O)(=O)CCC(=O)O)cc1F	n
CN1CCC(Cc2noc(CCN3CCCCO3)n2)CC1	n
Fc1ccc(-c2nnc(-c3nc(NC4CCCCC4)c4ccccc4n3)o2)cc1	-104
CN(C)S(=O)(=O)N1CC[C@@]2(C[C@H](OCc3ccccn3)CO2)C1	n
CN1C(=O)CCc2cc(NS(=O)(=O)c3ccc(Br)s3)ccc21	-97.1
CC1(C)CC(=O)c2cnc3nc(N)nn3c2C1	n
COc1ccc(-c2cc(C(=O)N3CCCC3c3ccc(OC)c(OC)c3)n(C)n2)cc1 (stereo not given)	n
O=c1ccc2cc(S(=O)(=O)N3CCCC(COc4ccc(F)cc4)C3)ccc2o1 (stereo not given)	n
Cc1nc(-c2ccccc2F)sc1C(=O)Nc1cnn(Cc2cccc(F)c2)c1	-89.2
O=C1CCc2cc(S(=O)(=O)NCCc3ccccc3)cc3c2N1CCC3	n
Cc1cc(C)n(C)c(=O)c1C(=O)N1CCO[C@@H]2CCCC[C@H]21	n
Cn1cccc1C(=O)NC[C@@H]1C[C@H]2CN(Cc3ccco3)C[C@@H]2O1	n
CN(C)C(=O)c1cc(-c2cnc(N3CCOCC3)nc2)cn1CC1CC1	n
c1ccc(C2CN3CCSC3=N2)cc1 (stereo not given)	n
